Only some compounds are listed: those with a hit (about 2.4% of all), similar ones and a draw of the others.
D2 PAM-1: HTS Assay for Positive Allosteric Modulators of the Human D2 Dopamine Receptor: Primary Screen for Potentiators; HEK293 T-REx D2, calcium flux, EC20 dopamine potentiation; D(2) dopamine receptor (Homo sapiens), P14416; AID 485347, 2010; 0.34% of 340,000 active; potentiation, % at 10 µM;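 active = potentiation over 3 SD above the plate norm, cut at about 30% in these data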; also: 0% is about no effect
Target sequence (P14416 whole entry, looked up): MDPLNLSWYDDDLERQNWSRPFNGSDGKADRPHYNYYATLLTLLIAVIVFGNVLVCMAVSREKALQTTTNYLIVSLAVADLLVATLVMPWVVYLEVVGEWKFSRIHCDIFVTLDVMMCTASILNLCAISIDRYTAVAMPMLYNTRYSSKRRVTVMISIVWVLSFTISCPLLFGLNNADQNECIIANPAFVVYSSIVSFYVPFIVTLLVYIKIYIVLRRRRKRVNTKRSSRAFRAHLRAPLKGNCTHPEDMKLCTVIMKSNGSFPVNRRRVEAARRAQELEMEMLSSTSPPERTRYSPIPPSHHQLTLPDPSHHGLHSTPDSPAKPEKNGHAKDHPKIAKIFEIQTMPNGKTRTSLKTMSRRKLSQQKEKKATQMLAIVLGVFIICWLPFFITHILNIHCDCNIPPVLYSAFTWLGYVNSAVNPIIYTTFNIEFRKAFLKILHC
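Tetracycline-induced Hek293 Trex D2 cells, force-coupled to calcium, loaded with no-wash calcium dye. Compound added with 180 s kinetic read for agonism, then EC20 dopamine and a further 180 s read for potentiation.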
D2 ag-1: HTS Assay for Allosteric Agonists of the Human D2 Dopamine Receptor: Primary Screen for Agonists. D(2) dopamine receptor (Homo sapiens), P14416. HEK293 T-REx D2 cells, calcium flux agonist mode. activation, % at 2 µM. 0.53% of 340,000 active. AID 485358, 2010;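 active = activation over 3 SD above normal in the single-dose calcium agonist read, cut at about 30% in these data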; also: 0% is about no effect
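Calcium-flux readout, 1 cycle/sec over 180 s following compound pin transfer, in inducible HEK293 Trex D2 cells (force-coupled); dopamine controls included. Positive calcium responses during this window marked compounds as potential agonists.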
D2 ag-2: Beta-Arrestin HTS for Positive Allosteric Modulators of the Human D2 Dopamine Receptor: Agonists | D(2) dopamine receptor (Homo sapiens), P14416 | DiscoveRx PathHunter D2 beta-arrestin, luminescence, 90 min; 100% = 57 uM dopamine signal | activation, % (test concentration not listed) | 0.084% of 360,000 active | AID 624465, 2012; in the data active = activation above about 40%; inconclusive = between about 15% and that limit
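Agonist mode: compounds alone added to overnight-plated D2 PathHunter cells for 90 min at 37 C, with 57 uM final dopamine (EC100) defining full response. Beta-arrestin recruitment detected by chemiluminescent reagent, read after 1 h at ambient temperature.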
D2 antag: HTS Assay for Allosteric Antagonists of the Human D2 Dopamine Receptor: Primary Screen for Antagonists. HEK293 TREx D2 cells, calcium flux, dopamine EC80. inhibition, % at 10 µM. 2% of 340,000 active; in the data active = inhibition above about 30%; inactive = below that, where a call was filed; also: 0% is about no effect
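Antagonism is scored as inhibition of an EC80 dopamine-evoked calcium signal in a force-coupled, tetracycline-inducible HEK293 T-REx D2 line, with compound present 180 s before agonist.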
D2 PAM-2: Beta-Arrestin HTS for Positive Allosteric Modulators of the Human D2 Dopamine Receptor: Potentiators; D(2) dopamine receptor (Homo sapiens), P14416; DiscoveRx D2 beta-arrestin cells, luminescence, 90 min; 100% = 57 uM dopamine signal; potentiation, % (concentration not given with the values); 0.23% of 360,000 active; in the data active = potentiation above about 50%; inconclusive = mostly about 30% to 49%
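D2 cells co-treated with compound plus 50 nM dopamine (EC20) for 90 min at 37 deg C to detect potentiation. Beta-arrestin recruitment was read as enzyme-fragment luminescence after 1 h at ambient temperature. Full response was set by 57 uM dopamine.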
Active calls of the source: *; ? = inconclusive; . = no result given.

SMILES	D2 PAM-1	D2 ag-1	D2 ag-2	D2 antag	D2 PAM-2
O=[N+]([O-])c1ccc(N2CCCCCC2)c2nonc12	-19.6	84.7*	-3.8	10.9	-8.0
Cc1cc(NC(=O)C(Cl)(Cl)Cl)no1	3.4	-0.7	3.2	6.9	-8.4
Cc1nc2ccc(P(=O)(O)O)cc2s1	2.6	2.4	.	-1.3	.
CCCC(CCC)C(=O)OC[N+](C)(C)CCOC(=O)C(O)(c1ccccc1)C1CCCC1 (stereo not given)	-3.6	-1.4	-5.4	39.1*	-10.6
C/C=C(\C)C(=O)OC1C(C)=C2C(C1OC(=O)CCCCC)C(C)(OC(C)=O)CC(OC(=O)CCC)C1(O)C2OC(=O)C1(C)O (stereo not given)	-12.0	66.3*	.	35.9*	.
Clc1cccc(N2CCNCC2)c1Cl	-26.1	1.6	-0.6	35.0*	-4.0
Fc1ccc(C(OCCN2CCCC2)c2ccc(Br)cc2)cc1 (stereo not given)	-23.0	3.6	0.0	47.0*	-15.8
CC1CN=C(NCc2ccncc2)S1 (stereo not given)	-3.9	-0.1	-3.2	2.2	24.2
COc1cc2occc2c2oc(=O)ccc12	-1.3	-0.9	0.0	32.6*	-23.5
CC1CCN(C(=O)COC(=O)c2cn(C)c3ccccc23)CC1	-17.6	0.4	-1.0	2.6	-4.2
COc1ccc(CNC(=O)CCC(=O)N2C[C@H]3C[C@H](C2)c2cccc(=O)n2C3)cc1OC	-1.7	0.4	-2.8	36.4*	-25.7
O=C1NC(=O)N(c2ccc3c(c2)OCO3)C(=O)/C1=C\c1ccc(N2CCCCC2)o1	2.4	12.6	-3.0	-4.9	-7.9
CCOc1ccc(CN(CCc2ccc3c(c2)OCO3)Cc2ccc(C)cc2)cc1	-19.5	13.6	.	.	.
Brc1cc2c(cc1CN1CCN(c3ccccc3)CC1)OCCO2	-22.9	13.1	-4.0	-1.3	0.5
C[n+]1c(-c2ccccc2)c2cc(N)ccc2c2ccc(N)cc21	-6.3	5.4	7.3	-11.2	24.9
O=C(Cc1ccccc1)N1CCN(Cc2ccc([N+](=O)[O-])cc2)CC1	-1.6	-0.4	-3.4	1.3	-5.4
FC(F)(F)c1ccccc1CN1CCN(Cc2ccccc2)CC1	-20.5	1.2	-0.7	26.7	-23.1
CS(=O)(=O)Nc1ccc(Cc2noc(-c3ccc4[nH]cc(CCN)c4c3)n2)cc1	-5.8	9.3	.	40.2*	.
O=C1NC(=S)NC(=O)C1=Cc1cccc2cc3ccccc3cc12	10.2	0.5	-9.6	9.2	-60.0
CN1C(=O)C(Cc2ccc(OCc3ccccc3)cc2)C(=O)N(C)C1=O	-9.0	-1.8	-3.9	-13.9	-0.8
CCNc1cc(N2CCNCC2)ccc1[N+](=O)[O-]	-7.7	-0.1	.	35.3*	.
Fc1ccc(CN2CCN(c3ccc(Cl)cc3)CC2)cc1	-20.0	0.0	-1.2	-13.0	-12.9
CC1CN=C(NCc2ccc(F)cc2)S1 (stereo not given)	-6.6	37.3*	-2.4	4.5	-4.9
FC(F)(F)c1ccc2c(c1)N(CCCN1CCN(CCCl)CC1)c1ccccc1S2	-25.5	0.6	-2.1	75.4*	-44.2
O=[N+]([O-])c1ccc(N2CCCCC2)c2ncccc12	15.7	-0.2	-1.6	-25.9	-7.9
SMILES	D2 PAM-1	D2 ag-1	D2 ag-2	D2 antag	D2 PAM-2
O=C(CN1C(=O)CN=C(c2ccccc2Cl)c2cc(Cl)ccc21)NCc1ccco1	5.8	2.5	-2.2	13.2	-10.8
CC(C)(C)C(=O)OC[N+](C)(C)CCOC(=O)C(O)(c1ccccc1)C1CCCC1 (stereo not given)	-7.8	-0.3	10.6	19.4	-15.4
COc1cc2ccc(=O)oc2c2ccoc12	2.3	-0.4	0.0	-30.6	-35.5
Cc1ccc(-c2cc(-c3ccccc3)cc(-c3ccccc3)[n+]2-c2ccccc2)cc1	-2.7	1.7	10.7	38.2*	11.0
COc1ccc(C(=O)C(C)(C)NO)cc1	2.2	-0.6	10.7	15.5	17.5
O=c1[nH]c2ccccc2n1C1CCN(C(c2cc3ccccc3o2)c2nnnn2Cc2ccccc2)CC1 (stereo not given)	.	.	2.2	.	58.3*
Oc1cc2c(cc1CN1CCN(c3ccccc3)CC1)CCC2	-22.6	-0.1	-0.7	72.9*	-39.7
Cn1c(O)c(C=Nc2cccc(C(F)(F)F)c2)c(=O)n(C)c1=O	-9.0	0.6	-3.1	5.2	3.5
c1ccc2c(CN3CCOCC3)c[nH]c2c1	-5.3	0.3	-4.9	-10.8	-3.9
CC1=CP(=O)(Oc2ccc([N+](=O)[O-])cc2)CC1 (stereo not given)	.	.	-4.7	.	-13.4
Cc1ccc(C)c(-n2c(C)nc3ccccc3c2=O)c1	-18.7	0.3	-3.4	-0.2	-15.2
C/C=C1/CN2C3CC1C(CO)(C(=O)OC)C2Cc1c3n(C)c2ccccc12 (stereo not given)	0.3	0.1	-4.1	-12.5	-3.8
CC(C)OCC(O)CN1CC2C[C@@H](C1)Cn1c2cccc1=O (stereo not given in full)	-14.3	22.6	7.0	41.7*	3.6
O=[N+]([O-])c1cccc(CN2CCN(Cc3ccc(Br)cc3)CC2)c1	-23.4	1.8	-2.3	89.7*	-3.9
Cc1cccc(CN2CCN(c3ccc(Cl)cc3)CC2)c1	-18.5	-5.8	-5.6	34.3*	-6.5
O=C(CCc1ccccc1)N1Cc2cc(-c3ccccc3)ccc2-n2nncc2C1	.	.	0.6	.	-2.9
CCN(CC)CCCOC(=O)C(OC(C)C)(c1ccccc1)c1ccccc1	-24.8	-0.6	-2.4	57.1*	-17.3
CN1C(=O)CN=C(c2ccc(Cl)cc2)c2cc(Cl)ccc21	7.2	-1.0	-1.9	34.3*	0.3
Oc1ccc(Cl)cc1CN1CCN(Cc2ccccc2)CC1	-24.0	-0.7	-2.3	31.9*	-40.6
CCCn1cc2c3c(cccc31)C1CC(C)CN(C)C1C2 (stereo not given)	-28.7	38.9*	.	86.6*	.
CC1(C)CN=C(Nc2ccc(F)c(Cl)c2)S1	0.1	1.3	-9.0	0.8	-20.5
CN1CC(C(=O)c2ccc(F)cc2)C(c2ccc(F)cc2)C1 (stereo not given)	-46.2	0.6	-7.9	99.9*	-28.5
CN1CCc2cccc(Cl)c2CC1	-18.5	0.8	-0.8	52.6*	-31.9
